Results on 29 molecules are retold here after ChEMBL document CHEMBL4513146, “CO-ADD screening of Karazin Kharkiv National University (Ukraine) compounds”.

Results with a measured potency or affinity are listed apart.

The Inhibition is the relative decrease from the control value, in per cent.

One assay has as its system Klebsiella pneumoniae. Particulars: Concentration 32 ug.mL-1;; ASSAY_TEST Inhibition of Bacterial Growth; detection method Absorption (OD600); MEDIA CAMHB; plate type 384well; NBS; CORNING #3640; time 18 hr.
Another assay deals with Candida albicans. The conditions noted are these: Concentration 32 ug.mL-1; ASSAY_TEST Inhibition of Fungal Growth; detection method Absorption (OD530).
The subject of a further assay is Cryptococcus neoformans. The conditions noted are these: Concentration 32 ug.mL-1; ASSAY_TEST Inhibition of Fungal Growth; detection method Resazurin; Absorption (OD600-OD570); plate type 384well; NBS; CORNING #3640. In general terms: Alamar Blue is a resazurin reagent that responds to reducing activity.

Regarding `N#Cc1cccc(NC(=O)CSc2nnc3c4cc(-c5ccccc5)nn4ccn23)c1`, the Inhibition in the assay on Klebsiella pneumoniae is recorded as 9.61%; with Candida albicans it was 7.44%; with Cryptococcus neoformans it was -14.96%.

Consider `Cc1ccc(-c2ccc3nn(CC(=O)N4CCN(c5ccccc5)CC4)c(=O)n3n2)cc1C`, for which the Inhibition with Klebsiella pneumoniae is 1.81%; in the assay on Candida albicans it was 0.84%; in the assay on Cryptococcus neoformans, -5.58%.

Regarding `COc1cccc(-c2nc(CSc3nc4ccccc4n4c(C(C)C)nnc34)c(C)o2)c1OC`, the values for the Inhibition in the assay with Klebsiella pneumoniae, with Candida albicans and with Cryptococcus neoformans were 2.62%, -0.24% and -8.54%, respectively.

Turning to `COc1cccc(-n2ccn3c(SCC(=O)N4CCN(c5ccccc5F)CC4)nnc3c2=O)c1`, the Inhibition in the assay on Klebsiella pneumoniae is 17.26%; in the assay with Candida albicans, 0.16%; in the assay with Cryptococcus neoformans, -10.18%.

As to `Cc1ccc(NC(=O)Cn2nc3ccc(-c4ccc(Cl)cc4)nn3c2=O)cc1`, the Inhibition with Klebsiella pneumoniae is on record as 3.71%; in the assay with Candida albicans, 1.61%; with Cryptococcus neoformans, -4.05%.

Consider `COc1ccccc1N1CCN(C(=O)Cn2nc3ccc(-c4ccccc4)nn3c2=O)CC1`, for which the Inhibition in the assay on Klebsiella pneumoniae was 2.09%; in the assay with Candida albicans, 1.1%; in the assay with Cryptococcus neoformans, -5.13%.

In the case of `Cc1ccc(Cl)cc1NC(=O)CSc1nc2ccccc2n2c(C)nnc12`, the Inhibition in the assay with Klebsiella pneumoniae is given as 2.82%; in the assay on Candida albicans, 5.91%; in the assay with Cryptococcus neoformans it was -21.14%.

On to `O=c1c2sccc2n2c(=O)n(Cc3cccc(Cl)c3)nc2n1Cc1cccs1`, for which the Inhibition in the assay with Klebsiella pneumoniae was 3.75%; in the assay with Candida albicans, 61.44%; with Cryptococcus neoformans it was -14.34%.

For `COc1ccc(CN(c2ccc(OC)cc2)S(=O)(=O)c2ccc3nnc(C)n3c2)cc1`, the Inhibition in the assay with Klebsiella pneumoniae is listed as 9.27%; with Candida albicans it was 0.4%; in the assay on Cryptococcus neoformans, -1.1%.

For `CCOc1ccc(NC(=O)CSc2nnc3c(=O)n(-c4ccc(OCC)cc4)ccn23)cc1`, the Inhibition in the assay with Klebsiella pneumoniae is on record as 13.96%; with Candida albicans, 2.39%; in the assay on Cryptococcus neoformans it was -11.05%.

For the molecule `CCc1ccc(N(Cc2ccc(C)cc2)S(=O)(=O)c2cccn3cnnc23)cc1`, the Inhibition with Klebsiella pneumoniae is -0.39%; with Candida albicans, 4.26%; with Cryptococcus neoformans, -5.61%.

In the case of `Cc1cc2nn(CC(=O)NCc3ccccc3)c(=O)n2c(-c2ccc(C(F)(F)F)cc2)n1`, the Inhibition is -2.81% in the assay with Klebsiella pneumoniae, 22.82% in the assay on Candida albicans and -6.62% in the assay with Cryptococcus neoformans.

In the case of `COc1cc(OC)c(NC(=O)Cn2nc3c(N4CCOCC4)nccn3c2=O)cc1Cl`, the Inhibition with Klebsiella pneumoniae is on record as 1.91%; with Candida albicans it was 3.65%; in the assay on Cryptococcus neoformans, -8.41%.

Regarding `O=C(Cn1nc2c(Oc3ccccc3)nccn2c1=O)Nc1ccc(F)cc1F`, the results for the Inhibition with Klebsiella pneumoniae, in the assay with Candida albicans and in the assay with Cryptococcus neoformans were 0.94%, -1.91% and -7.74%, respectively.

Turning to `COc1cccc(CSc2nnc3c(=O)n(-c4ccccc4OC)ccn23)c1`, the Inhibition with Klebsiella pneumoniae is reported as 6.64%; with Candida albicans, 1.36%; with Cryptococcus neoformans it was -5.34%.

For `Cc1ccc(CNC(=O)Cn2nc3c(Sc4ccc(C)cc4C)nccn3c2=O)cc1`, the Inhibition in the assay with Klebsiella pneumoniae is 3.93%; in the assay with Candida albicans, 2.64%; in the assay with Cryptococcus neoformans it was -16.78%.

As to `COc1ccc(-c2cc3c4nn(CC(=O)Nc5ccc(C)cc5C)c(=O)n4ccn3n2)cc1`, the results for the Inhibition with Klebsiella pneumoniae, with Candida albicans and in the assay with Cryptococcus neoformans were 11.47%, 2.57% and -20.53%, respectively.

Turning to `Cc1ccc(-c2ccc3nn(Cc4ccc5c(c4)OCO5)c(=O)n3n2)cc1C`, the Inhibition in the assay with Klebsiella pneumoniae is reported as 2.14%; in the assay on Candida albicans, 1.11%; in the assay on Cryptococcus neoformans, -18.91%.

Consider `Cc1c(Cl)cccc1NC(=O)Cn1nc2c(N3CCOCC3)nc3ccccc3n2c1=O`, for which the Inhibition in the assay with Klebsiella pneumoniae was 9.14%; in the assay with Candida albicans, 0.17%; in the assay with Cryptococcus neoformans it was -24%.

As to `Cc1ccc(NC(=O)Cn2nc3ccc(SC(C)(C)C)nn3c2=O)c(C)c1`, the results for the Inhibition in the assay on Klebsiella pneumoniae, in the assay on Candida albicans and with Cryptococcus neoformans were 14.3%, 1.14% and -21.84%, respectively.

Take `COc1cc(OC)c(NC(=O)Cn2nc3c(Sc4ccc(C)cc4C)nccn3c2=O)cc1Cl`: the Inhibition in the assay on Klebsiella pneumoniae is 6.06%; in the assay with Candida albicans, 4%; in the assay with Cryptococcus neoformans, -14.9%.

Take `N#Cc1ccc(NC(=O)Cn2nc3c(SCc4ccc(Cl)cc4)nccn3c2=O)cc1`: the values for the Inhibition in the assay with Klebsiella pneumoniae, in the assay with Candida albicans and in the assay with Cryptococcus neoformans were 12.55%, 4.94% and -19.24%, respectively.

For the molecule `CCc1ccccc1NC(=O)Cn1nc2cc(C)nc(Nc3ccc(F)c(C)c3)n2c1=O`, the Inhibition in the assay on Klebsiella pneumoniae is on record as 11.82%; with Candida albicans, 5.42%; in the assay with Cryptococcus neoformans it was -2.36%.

For the molecule `Cc1cc(C)cc(NC(=O)CSc2nnc3c(=O)n(-c4ccc(Br)cc4)ccn23)c1`, the results for the Inhibition in the assay with Klebsiella pneumoniae, with Candida albicans and in the assay on Cryptococcus neoformans were 11.44%, 6.21% and -22.2%, respectively.

As to `COc1ccccc1-n1ccn2c(SCC(=O)N3CCN(c4ccccc4F)CC3)nnc2c1=O`, the Inhibition in the assay on Klebsiella pneumoniae is given as 14.09%; in the assay on Candida albicans, 3.15%; in the assay with Cryptococcus neoformans, -10.82%.

Take `O=C(Cn1nc2c3cc(-c4ccc(F)cc4)nn3ccn2c1=O)N1CCCc2ccccc21`: the Inhibition is on record as 8.12% in the assay on Klebsiella pneumoniae, 1.02% in the assay on Candida albicans and -21.22% with Cryptococcus neoformans.

Turning to `Cc1ccc(NC(=O)Cn2nc3c(SCc4ccc(Cl)cc4)nccn3c2=O)c(C)c1`, the Inhibition in the assay on Klebsiella pneumoniae is given as 13.7%; in the assay with Candida albicans, 0.54%; with Cryptococcus neoformans, -21.97%.

In the case of `COc1ccc(-c2cc3c4nnc(SCC(=O)Nc5ccc(C)cc5Cl)n4ccn3n2)cc1`, the values for the Inhibition with Klebsiella pneumoniae, in the assay with Candida albicans and with Cryptococcus neoformans were 11.06%, 0.54% and -30.51%, respectively.

Consider `Cc1ccc(Sc2nccn3c(=O)n(CC(=O)Nc4ccc(C)c(Cl)c4)nc23)c(C)c1`, for which the Inhibition in the assay with Klebsiella pneumoniae was 10.52%; in the assay on Candida albicans, -2.58%; in the assay on Cryptococcus neoformans, -26.74%.
